Measured values reported in ChEMBL document CHEMBL1201862, “PubChem BioAssay data set” (2004).
Out of some 400,000 compounds screened, about 2,100 (0.53%) were called active. Roughly 14% stayed inconclusive and do not appear here. How the calls were made is not given here. For the sample, actives were picked, then their nearest neighbours and some compounds at random.

What follows are compounds tested against Ataxin-2 (Homo sapiens) (UniProt Q99700) (assay: qHTS for Inhibitors of ATXN expression.).
Chain of Ataxin-2 (Homo sapiens) (Q99700 whole entry): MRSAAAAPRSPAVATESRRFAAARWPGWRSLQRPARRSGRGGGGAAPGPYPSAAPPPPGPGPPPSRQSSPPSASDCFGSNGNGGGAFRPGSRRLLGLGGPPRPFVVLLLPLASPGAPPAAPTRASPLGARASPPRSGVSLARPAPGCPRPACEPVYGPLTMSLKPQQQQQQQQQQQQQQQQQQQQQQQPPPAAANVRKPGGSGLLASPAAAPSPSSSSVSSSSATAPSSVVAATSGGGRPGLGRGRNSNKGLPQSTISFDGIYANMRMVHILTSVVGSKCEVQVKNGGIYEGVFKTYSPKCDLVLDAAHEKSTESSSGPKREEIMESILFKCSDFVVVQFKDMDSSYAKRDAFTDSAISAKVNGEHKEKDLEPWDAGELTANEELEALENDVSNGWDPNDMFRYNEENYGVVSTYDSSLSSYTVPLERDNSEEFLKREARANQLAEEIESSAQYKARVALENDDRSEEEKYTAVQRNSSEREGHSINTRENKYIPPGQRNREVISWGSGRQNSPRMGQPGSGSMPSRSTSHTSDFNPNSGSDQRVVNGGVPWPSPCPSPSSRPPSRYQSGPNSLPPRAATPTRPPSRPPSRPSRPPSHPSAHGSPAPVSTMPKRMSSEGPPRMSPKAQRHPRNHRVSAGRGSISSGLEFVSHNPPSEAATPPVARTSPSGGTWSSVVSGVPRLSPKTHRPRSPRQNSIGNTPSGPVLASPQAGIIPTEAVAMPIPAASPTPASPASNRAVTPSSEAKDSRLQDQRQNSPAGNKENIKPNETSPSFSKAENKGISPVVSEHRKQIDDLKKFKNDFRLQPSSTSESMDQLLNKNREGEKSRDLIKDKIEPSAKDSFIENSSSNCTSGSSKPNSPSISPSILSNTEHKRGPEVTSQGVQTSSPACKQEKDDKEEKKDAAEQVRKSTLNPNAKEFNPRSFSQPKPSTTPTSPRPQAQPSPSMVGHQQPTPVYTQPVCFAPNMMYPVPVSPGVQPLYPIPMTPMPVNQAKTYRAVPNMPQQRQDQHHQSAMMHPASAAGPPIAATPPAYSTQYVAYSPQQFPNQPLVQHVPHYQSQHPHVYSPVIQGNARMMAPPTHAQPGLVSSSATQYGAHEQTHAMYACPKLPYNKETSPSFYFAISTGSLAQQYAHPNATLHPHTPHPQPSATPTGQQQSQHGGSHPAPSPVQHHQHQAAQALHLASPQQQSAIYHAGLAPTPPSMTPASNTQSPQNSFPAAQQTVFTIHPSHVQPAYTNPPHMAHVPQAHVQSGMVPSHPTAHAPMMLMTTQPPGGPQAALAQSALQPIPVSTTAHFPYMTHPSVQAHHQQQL
Assay type: functional
For `COc1ccc(/C=C2\Oc3cc(OCC(=O)N4CCC(C(=O)O)CC4)ccc3C2=O)c(OC)c1`, the Potency was “inactive”.
`CC(C)N1CCc2c(sc(NC(=O)c3cc(-c4cccs4)nc4ccccc34)c2C(N)=O)C1` was tested, and the Potency was 33.6 µM (active).
For `CCC(CC)C(=O)N(C)c1c(C)nc2c(OCCC3CCCCC3)cccn12`, the Potency was 31.6 µM (active).
`C=CCN1CCN(C(=O)CSc2ccccc2)CC1` was tested, and the Potency was “inactive”.
For `N#Cc1cc(-c2ccccc2)[nH]c1-c1nccc2ccccc12`, the Potency was “inactive”.
In the case of `CCOc1cc(CNCCc2ccc(S(N)(=O)=O)cc2)cc(Cl)c1OCc1ccccc1`, the Potency is reported as 25.1 µM (active).
`Nc1ccc(OC(=O)Nc2ccc(O)cc2)cc1` was tested, and the Potency was “inactive”.
`O=C(NC1CCCCC1)Sc1ccc(Cl)cc1` was tested, and the Potency was 35.5 µM (active).
For `Cc1cc(-n2c(=O)c(C#N)cc3c(=O)n4ccccc4nc32)no1`, the Potency was “inactive”.
In the case of `CCN(CC)C(=O)COc1ccc(/C=C(\C#N)S(=O)(=O)c2ccccc2)cc1OC`, the Potency is reported as “inactive”.
For `Cc1ccccc1-c1ccc(/C=C2/SC(N3CCOCC3)=NC2=O)o1`, the Potency was “inactive”.
With `Cc1c(CC(=O)NCC(=O)O)c(=O)oc2cc3oc4c(c3cc12)CCCC4` the Potency was “inactive”.
In the case of `Cc1nc2ccccc2c2c(N)c3ccccc3n12`, the Potency is reported as “inactive”.
In the case of `Cc1ccc(N(Cc2cc3ccccc3nc2O)C(=O)c2cccs2)cc1`, the Potency is reported as “inactive”.
`O=S(=O)(Oc1ccc(Cl)cc1)c1cccc2cccnc12` was tested, and the Potency was “inactive”.
`CCOC(=O)c1c(NC(=O)c2ccc(S(=O)(=O)N3CCC(C)CC3)cc2)sc2c1CCN(C(C)C)C2` was tested, and the Potency was “inactive”.
`Cc1c(O)ccc2c(CN3CCOCC3)cc(=O)oc12` was tested, and the Potency was “inactive”.
In the case of `Cc1cccn2c(=O)c3cc(C(=O)O)n(C)c3nc12`, the Potency is reported as “inactive”.
For `CN1CCc2c(sc3c2C(=O)NC(c2ccccc2)N3)C1` (centres undefined), the Potency was “inactive”.
With `Cc1ccc(S(=O)(=O)Nc2ccccc2/C=N/c2nc3ccccc3n2C)cc1` the Potency was “inactive”.
In the case of `N=C(NOC(=O)c1cnn(-c2ccccc2)c1C(F)(F)F)c1cc(C(F)(F)F)cc(C(F)(F)F)c1`, the Potency is reported as “inactive”.
In the case of `O=C1CSC(c2cccc([N+](=O)[O-])c2)N1C1CC2CCC1C2` (centres undefined), the Potency is reported as “inactive”.
In the case of `Cc1cccn2c(=O)c3cc(C(=O)NC(C)c4ccccc4)c(=N)n(CCOCCO)c3nc12` (centres undefined), the Potency is reported as “inactive”.
For `CN(Cc1cccs1)c1nc(-c2cccnc2)nc2ccccc12`, the Potency was “inactive”.
With `CCN(CC)c1ncnc2c1cnn2Cc1ccc(Cl)cc1` the Potency was “inactive”.
`COc1ccccc1Nc1nc(Cl)c(C=O)s1` was tested, and the Potency was “inactive”.
`C=Cc1ccc(Cn2c(C(=O)O)c(CNCCc3ccco3)c3ccc(C)cc32)cc1` was tested, and the Potency was 22.4 µM (active).
In the case of `CC(C)c1ccc(NC(=O)Nc2nc(C(C)N)cs2)cc1` (centres undefined), the Potency is reported as 35.5 µM (active).
`Cc1ccc2[nH]c3c(c2c1)CCCC3NCCO` (centres undefined) was tested, and the Potency was “inactive”.
